The values that follow come from PubChem BioAssay (NCATS).

SMILES strings stand for the structures. Records with an inconclusive call do not appear. Values without a mark were called inactive. The source made the active and inactive calls. The call rests on the fitted dose curve; in most records, active means well fitted curve in the direction sought with a large enough effect; inconclusive means small, poorly fitted or top-dose-only effect, or another doubt; inactive means no such curve, though single readings can be large; an effect the other way counts as inactive or inconclusive.

The nature of experiment [1]: qHTS of pediatric cancer cell lines to identify multiple opportunities for drug repurposing: Primary screen for TC32 cells (AID 1347089). Further: nearly all actives have a fitted effect of over 60% in size. On activity change, negative = cytotoxic: on the % scale 0 is the no-effect control and ±100 the full control effect. An outline of the steps:
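TC32 cells, 500-1,000/well in growth medium, compound-treated 48 h at 37 °C; viability from CellTiter-Glo luminescence. Primary screen: MIPE 11-point (0.78 nM–46 µM final), NPC 8-point (0.59 nM–46 µM final); confirmatory at 11-point dilutions.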

Experiment [2] in a line: qHTS of pediatric cancer cell lines to identify multiple opportunities for drug repurposing: Primary screen for DAOY cells (AID 1347090). Further: nearly all actives have a fitted effect of over 55% in size.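 On activity change, negative = cytotoxic: series mostly up to about 46 µM; plate controls were DMSO for no effect and bortezomib for full effect.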 In outline:
(§1)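 Eight- or eleven-point concentration series, 48 h treatment at 37 degrees C in growth media; readout CellTiter-Glo luminescence. Potency and efficacy were taken from the concentration-response curves.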

Experiment [3] is described as follows: qHTS of pediatric cancer cell lines to identify multiple opportunities for drug repurposing: Primary screen for SJ-GBM2 cells (AID 1347091).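 On activity change, negative = cytotoxic: plate controls were DMSO neutral control for no effect and bortezomib for full effect.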 An outline of the steps:
as §1
(Quantitative high-throughput screening tests each substance at several concentrations.)

A short description of experiment [4]: qHTS of pediatric cancer cell lines to identify multiple opportunities for drug repurposing: Primary screen for A673 cells (AID 1347092). Further: nearly all actives have a fitted effect of over 45% in size. On activity change, negative = cytotoxic: on the % scale 0 is the no-effect control and ±100 the full control effect. An outline of the steps: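 A673 cells (500-1,000 cells/well) were treated 48 hours at 37 degrees C with compounds at 11-point (0.78 nM to 46 µM) or 8-point (0.59 nM to 46 µM) dilutions. Viability read by CellTiter-Glo luminescence; concentration-response curves fitted.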

Experiment [5] is described as follows: qHTS of pediatric cancer cell lines to identify multiple opportunities for drug repurposing: Primary screen for SK-N-MC cells (AID 1347093).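 On activity change, negative = cytotoxic: series mostly up to about 46 µM; plate controls were DMSO neutral control for no effect and bortezomib for full effect.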 In outline:
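Metabolically active cells were quantified by ATP-dependent luminescence (CellTiter-Glo, 15 min at room temperature) following 48 h treatment. Cells had been plated at 500-1,000 per well and settled for 5 h beforehand.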

Experiment [6] is described as follows: qHTS of pediatric cancer cell lines to identify multiple opportunities for drug repurposing: Primary screen for BT-37 cells (AID 1347094).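 On activity change, negative = cytotoxic: series mostly up to about 57 µM; plate controls were DMSO for no effect and bortezomib for full effect.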 An outline of the steps:
(§2)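 Cells plated at 500-1,000/well in growth medium, compounds added after 5 h. MIPE tested at 11 points (from 0.78 nM), NPC at 8 points (from 0.59 nM). CellTiter-Glo luminescence after 48 h; concentration-response curves from primary screen.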

Experiment [7] is described as follows: qHTS of pediatric cancer cell lines to identify multiple opportunities for drug repurposing: Primary screen for NB-EBc1 cells (AID 1347095).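 On activity change, negative = cytotoxic: plate controls were DMSO neutral control for no effect and bortezomib for full effect.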 An outline of the steps:
as §2

A short description of experiment [8]: qHTS of pediatric cancer cell lines to identify multiple opportunities for drug repurposing: Primary screen for U-2 OS cells (AID 1347096). Further: nearly all actives have a fitted effect of over 50% in size.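 On activity change, negative = cytotoxic: plate controls were DMSO wells for no effect and bortezomib positive control wells for full effect.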 In outline:
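Cells (500-1,000/well) in growth media were settled 5 h at 37 degrees C, then given compounds for 48 h. Viability was read as CellTiter-Glo luminescence. Primary runs used MIPE at 11 points (0.78 nM-46 µM) and NPC at 8 points (0.59 nM-46 µM); follow-ups used 11 points.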
Potency means the concentration at half of the fitted maximal effect.

Consider `CN[C@@H]1[C@@H](O)[C@@H](O[C@@H]2[C@@H](O)[C@H](O[C@H]3O[C@H](CN)[C@@H](O)[C@H](O)[C@@H]3O)[C@@H](N)C[C@@H]2NC(=O)[C@@H](O)CN)OC[C@]1(C)O`, for which the Potency entry in experiment [1], in experiment [2], in experiment [3], in experiment [4], in experiment [5] and in experiment [6] was “inactive” each time. The Potency result in experiment [7] and in experiment [8] was “inactive” in each case.

For the molecule `COC(=O)N1CCN(Cc2cccc(NC(=O)Nc3ccc(C)nc3)c2F)CC1`, the Potency entry in experiment [1], in experiment [2], in experiment [3], in experiment [4], in experiment [5] and in experiment [6] was “inactive” throughout. The Potency result in experiment [7] and in experiment [8] was “inactive” each time.

Take `CCC[C@@H](NC(=O)[C@@H]1[C@H]2CCC[C@@H]2CN1C(=O)[C@@H](NC(=O)[C@@H](NC(=O)c1cnccn1)C1CCCCC1)C(C)(C)C)C(=O)C(=O)NC1CC1`: the Potency entry in experiment [1], in experiment [2], in experiment [4], in experiment [7] and in experiment [8] was “inactive” each time. Moreover, the Potency was 18700 nM (active) in experiment [3] and 23500 nM (active) in experiment [5].

Regarding `O=C(O)C1=CC(O)C(O)[C@H](O)C1` (some centres undefined), the Potency entry in experiment [1], in experiment [2], in experiment [3], in experiment [4], in experiment [5] and in experiment [6] was “inactive” in each case. Moreover, the Potency entry in experiment [7] and in experiment [8] was “inactive” in each case.

Take `CO[C@H]1C=CO[C@@]2(C)Oc3c(C)c(O)c4c(O)c(c(C=NN5CCN(C)CC5)c(O)c4c3C2=O)NC(=O)C(C)=CC=C[C@H](C)[C@H](O)[C@@H](C)[C@@H](O)[C@@H](C)[C@H](OC(C)=O)[C@H]1C`: the activity change, negative = cytotoxic in experiment [1] was 6.56% [at 9.17 µM]; in experiment [2], -7.74% [at 9.22 µM]; in experiment [3], 4.67% [at 9.22 µM]; in experiment [4], 0.264% [at 9.22 µM]; in experiment [5], -4.39% [at 9.22 µM]; in experiment [6], -9.92% [at 11.5 µM]. For the same molecule, the activity change, negative = cytotoxic in experiment [7] is -7.84% [at 9.22 µM]; in experiment [8] it was -1.44% [at 9.22 µM].

With `COc1cc(C=CC(=O)O)ccc1O`, the Potency result in experiment [1], in experiment [2], in experiment [3], in experiment [4], in experiment [6] and in experiment [7] was “inactive” in each case. In addition, in experiment [8], the Potency result is “inactive”. Besides, the Potency in experiment [5] is 20900 nM (active).

Consider `CN1CC(=O)N2C(Cc3c([nH]c4ccccc34)[C@H]2c2ccc3c(c2)OCO3)C1=O` (some centres undefined), for which the Potency result in experiment [1], in experiment [2], in experiment [3], in experiment [4], in experiment [5] and in experiment [6] was “inactive” each time. Moreover, the Potency result in experiment [7] and in experiment [8] was “inactive” in each case.

`CN(C)c1nc(Cc2ccc(NC(=O)c3ccc(C(F)(F)F)cc3)cc2)nc(N(C)C)c1CC(=O)O`: the Potency result in experiment [1], in experiment [2], in experiment [3], in experiment [4], in experiment [5] and in experiment [6] was “inactive” each time. Besides, the Potency result in experiment [7] and in experiment [8] was “inactive” throughout.

Consider `C[C@@H]1[C@H](O)[C@@H](C)C=CC=CC=CC=CC=CC=CC=C[C@H](O[C@@H]2O[C@H](C)[C@H](O)[C@H](N)[C@@H]2O)C[C@@H]2O[C@](O)(C[C@@H](O)C[C@@H](O)[C@H](O)CC[C@@H](O)C[C@@H](O)CC(=O)O[C@H]1C)C[C@H](O)[C@@H]2C(=O)O`, for which the Potency in experiment [1] was 2940 nM (active); in experiment [4] it was 148 nM (active); in experiment [5] it was 118 nM (active). The Potency result in experiment [2], in experiment [3], in experiment [6] and in experiment [8] was “inactive” in each case.

On to `CN1CCN2c3ncccc3Cc3ccccc3C2C1` (centres undefined), for which the Potency entry in experiment [1], in experiment [2], in experiment [3], in experiment [4], in experiment [5] and in experiment [6] was “inactive” throughout. Moreover, the Potency entry in experiment [7] and in experiment [8] was “inactive” throughout.

In the case of `CC(C)=CCCC(C)=CCCC(C)=CCCC(C)=CCCC(C)=CCCC(C)=CCCC(C)=CCCC(C)=CCCC(C)=CCO`, the Potency entry in experiment [1], in experiment [2], in experiment [3], in experiment [4], in experiment [5] and in experiment [6] was “inactive” in each case. Further, the Potency result in experiment [7] and in experiment [8] was “inactive” in each case.

Take `NS(=O)(=O)c1cc(Cl)c(Cl)c(S(N)(=O)=O)c1`: the Potency entry in experiment [1], in experiment [2], in experiment [3], in experiment [4], in experiment [5] and in experiment [6] was “inactive” each time. For the same molecule, the Potency result in experiment [7] and in experiment [8] was “inactive” in each case.

Take `CNC(=O)[C@H](CC1=CN=C2C=CCC=C12)NC(=O)[C@@H](CC(=O)NO)CC(C)C`: the Potency entry in experiment [1], in experiment [3] and in experiment [8] was “inactive” in each case. Besides, the Potency in experiment [2] is 29.6 nM (active); in experiment [4], 46.9 nM (active); in experiment [5], 5.9 nM (active); in experiment [6], 685 nM (active).

Regarding `CCCCC(F)(F)[C@@]1(O)CC[C@H]2[C@H](CC(=O)[C@@H]2CCCCCCC(=O)O)O1`, the Potency entry in experiment [1], in experiment [2], in experiment [3], in experiment [4], in experiment [5] and in experiment [6] was “inactive” each time. For the same molecule, the Potency entry in experiment [7] and in experiment [8] was “inactive” throughout.

Turning to `O=C(c1ccc(F)c(F)c1Nc1ccc(I)cc1F)N1CC(O)([C@H]2CCCCN2)C1`, the Potency result in experiment [1] was “inactive”. For the same molecule, the Potency in experiment [2] is 18700 nM (active); in experiment [3], 4690 nM (active); in experiment [4], 23.5 nM (active); in experiment [5] it was 1480 nM (active); in experiment [6], 1090 nM (active); in experiment [7] it was 1660 nM (active). The Potency in experiment [8] is 14800 nM (active).

For the molecule `OC[C@H]1O[C@@H](O[C@H]2[C@@H](O)[C@@](O)(CO)O[C@@H]2CO)[C@H](O)[C@@H](O)[C@@H]1O`, the Potency entry in experiment [1], in experiment [2], in experiment [3], in experiment [4], in experiment [5] and in experiment [6] was “inactive” in each case. For the same molecule, the Potency entry in experiment [8] was “inactive”.
